Assay results published in PubChem BioAssay AID1159580 (chemical genetic matrix, 2015).
About 2,000 (36%) of roughly 5,500 compounds were called active. Roughly 18% stayed inconclusive and do not appear here. Rule as the data show it: active = normalized growth mostly below about 0.91 (no sharp cut-off); inconclusive = no clear call, values can overlap the other calls; inactive = mostly above about 0.92. The list shows a part of the results.

Assay: chemical genetic growth profiling, strain panel (AID 1159580);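 also: tested at 20 µM; growth read once vehicle control cultures reached saturation at 30 °C; 1 = growth at the plate median or of vehicle wells; lower values mean less growth of the strain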
Settings: S. cerevisiae deletion strains, growth OD
[1] = locus YAL013W, strain DEP1, hits give low values
[2] = locus YBR229C, strain ROT2, hits give low values
[3] = locus YDL101C, strain DUN1, hits give low values
[4] = locus YDL134C, strain PPH21, hits give low values
[5] = locus YDR150W, strain NUM1, hits give low values
[6] = locus YEL061C, strain CIN8, hits give low values
[7] = locus YGR078C, strain PAC10, hits give low values
[8] = locus YGR229C, strain SMI1, hits give low values
[9] = locus YHR030C, strain SLT2, hits give low values
[10] = locus YHR087W, strain rtc3, hits give low values
[11] = locus YJL187C, strain SWE1, hits give low values
[12] = locus YJR043C, strain POL32, hits give low values
[13] = locus YJR075W, strain HOC1, hits give low values
[14] = locus YKL190W, strain CNB1, hits give low values
[15] = locus YLR039C, strain RIC1, hits give low values
[16] = locus YLR058C, strain SHM2 (second series), hits give low values
[17] = locus YLR085C, strain ARP6, hits give low values
[18] = locus YLR262C, strain YPT6, hits give low values
[19] = locus YML094W, strain GIM5, hits give low values
[20] = locus YMR219W, strain ESC1, hits give low values
[21] = locus YMR263W, strain SAP30, hits give low values
[22] = locus YNL153C, strain GIM3, hits give low values
[23] = locus YNL298W, strain CLA4 (second series), hits give low values
[24] = locus YNL322C, strain KRE1, hits give low values
[25] = locus YNR030W, strain Alg12, hits give low values
[26] = locus YOL006C, strain TOP1, hits give low values
[27] = locus YPL055C, strain LGE1, hits give low values
[28] = locus YPL241C, strain CIN2, hits give low values
[29] = locus YPR135W, strain CTF4, hits give low values

Measured: normalized growth

S=C(NCCCn1ccnc1)Nc1cc(Cl)ccc1Cl
active: [4] 0.868
inactive: [1] 1.02 | [2] 0.987 | locus YCL061C, strain MRC1, hits give low values 0.979 | [3] 0.963 | [5] 1.01 | [6] 1.02 | [7] 0.982 | [8] 0.994 | [9] 0.745 | [10] 1.04 | [11] 1.01 | [12] 1 | [13] 0.979 | [14] 0.994 | [15] 0.973 | [16] 1.02 | [17] 0.839 | [18] 1.05 | [19] 1.01 | [20] 1 | [21] 1.01 | [22] 0.987 | [23] 0.971 | [24] 0.992 | [25] 1.01 | [26] 0.938 | [27] 1 | [28] 0.983 | [29] 0.754

Cc1ccc(Cl)cc1NC(=S)NCCO
inactive: [1] 1.01 | [2] 1.01 | [3] 1.01 | [4] 0.996 | [5] 1 | [6] 1.02 | [7] 1.02 | [8] 0.999 | [9] 1.02 | [10] 1.01 | [11] 1.01 | [12] 0.993 | [13] 0.992 | [14] 1 | [15] 1.02 | [16] 1.01 | [17] 1 | [18] 1.01 | [19] 1.05 | [20] 1 | [21] 0.989 | locus YMR307W, strain GAS1, hits give low values 0.95 | locus YNL128W, strain TEP1, hits give low values 1.02 | [22] 1.01 | [23] 1.03 | [24] 1 | [25] 0.96 | [26] 1.03 | [27] 1.02 | [28] 1 | [29] 1.11

O=C(CO/N=C\c1ccc(Cl)cc1Cl)NNC(=S)Nc1cc(Cl)ccc1Cl
inactive: locus YAR019C, strain CDC15, hits give low values 1 | locus YBL105C, strain PKC1, hits give low values 0.992 | locus YBR135W, strain CKS1, hits give low values 1 | locus YBR136W, strain MEC1, hits give low values 1.01 | locus YBR160W, strain CDC28, hits give low values 1 | locus YDL017W, strain CDC7, hits give low values 1 | locus YDL028C, strain MPS1, hits give low values 1 | [3] 0.978 | locus YDL108W, strain KIN28, hits give low values 1.01 | locus YDL132W, strain cdc53, hits give low values 1 | locus YDL214C, strain PRR2, hits give low values 0.999 | locus YDR052C, strain DBF4, hits give low values 1 | locus YDR054C, strain cdc34, hits give low values 0.994 | locus YDR226W, strain ADK1, hits give low values 0.994 | locus YDR477W, strain SNF1, hits give low values 0.983 | locus YER123W, strain YCK3, hits give low values 0.996 | locus YER133W, strain GLC7, hits give low values 0.983 | locus YFL009W, strain cdc4, hits give low values 0.996 | locus YFL029C, strain CAK1, hits give low values 1.01 | locus YFR003C, strain YPI1, hits give low values 0.997 | locus YFR019W, strain FAB1, hits give low values 1 | locus YFR028C, strain CDC14, hits give low values 0.994 | locus YGR040W, strain KSS1, hits give low values 0.984 | locus YGR052W, strain FMP48, hits give low values 1.02 | locus YGR092W, strain DBF2, hits give low values 0.961 | [9] 1.01 | locus YHR079C, strain IRE1, hits give low values 0.966 | locus YHR082C, strain KSP1, hits give low values 1.14 | locus YHR205W, strain SCH9, hits give low values 0.98 | locus YIL147C, strain SLN1, hits give low values 1 | locus YJL095W, strain BCK1, hits give low values 0.928 | locus YJL128C, strain PBS2, hits give low values 0.992 | locus YJL157C, strain FAR1, hits give low values 0.989 | locus YJR016C, strain ILV3, hits give low values 1 | locus YJR066W, strain TOR1 (second series), hits give low values 0.948 | locus YJR066W, strain TOR1, hits give low values 1.15 | locus YKL048C, strain ELM1, hits give low values 1 | locus YKL067W, strain YNK1, hits give low values 1.03 | locus YKL101W, strain HSL1, hits give low values 1 | locus YKL193C, strain SDS22, hits give low values 1 | locus YKL203C, strain TOR2, hits give low values 1.06 | locus YLR113W, strain HOG1, hits give low values 1.01 | locus YLR133W, strain CKI1, hits give low values 1.02 | locus YLR403W, strain SFP1, hits give low values 0.97 | locus YML070W, strain DAK1, hits give low values 0.995 | locus YMR001C, strain CDC5, hits give low values 1 | locus YMR205C, strain PFK2 (second series), hits give low values 1.01 | locus YMR277W, strain FCP1, hits give low values 1 | locus YNL006W, strain LST8, hits give low values 0.99 | locus YNL020C, strain ARK1, hits give low values 1.01 | locus YNL161W, strain CBK1, hits give low values 0.996 | locus YNL183C, strain NPR1, hits give low values 1.09 | locus YNL207W, strain RIO2, hits give low values 1.01 | locus YNL222W, strain SSU72, hits give low values 0.993 | locus YNL307C, strain MCK1 (second series), hits give low values 0.999 | locus YOL078W, strain AVO1, hits give low values 1 | locus YOL136C, strain PFK27, hits give low values 1.01 | locus YOR061W, strain CKA2, hits give low values 1.02 | locus YOR119C, strain RIO1, hits give low values 1.05 | locus YOR231W, strain MKK1, hits give low values 1.05 | locus YOR329C, strain SCD5, hits give low values 1.01 | locus YPL031C, strain PHO85, hits give low values 0.995 | locus YPL153C, strain RAD53, hits give low values 0.99 | locus YPL204W, strain HRR25, hits give low values 0.991 | locus YPL209C, strain IPL1, hits give low values 1 | locus YPL256C, strain CLN2, hits give low values 1.02 | locus YPR025C, strain CCL1, hits give low values 0.997 | locus YPR106W, strain ISR1, hits give low values 0.992 | locus YPR111W, strain DBF20, hits give low values 0.997 | strain NNK1, hits give low values 0.997 | strain TSCII, hits give low values 0.997
